“And” between values parts separate entries of the source, which are not always exact repeats. Equal entries are not always repeated. About 83,000 compounds went through this panel and 20% of them were active in at least one assay; those are over-represented in the sample as a whole.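 Results are percent growth after 48 hours of single-concentration exposure. 100 means growth as in untreated cells, lower positive values show inhibition; negative values down to -100 show cell death.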 Values without a mark were called inactive. The source made the active and inactive calls. The calls were made as follows: active = growth percent below 10; inactive = the rest.

In the test the test system is HL-60(TB) leukemia. The test is described as follows: NCI-60 one-dose screen, 48 h (100 = growth as untreated, 0 = no growth, -100 = all killed). To be noted: 10 µM unless noted.
With `COc1cc(Nc2c(C#N)cnc3cc(OCCCN4CCN(C)CC4)c(OC)cc23)c(Cl)cc1Cl`, the growth was 6.54% (active).
Then `COC(=O)c1ccc(=O)c2nc3/c(=C/O)c(O)cc(=O)c3[nH]c12`, with 0.308% (active); and `CCCCCCN1C(=O)CN=C1Nc1ccc2cc3ccc(NC4=NCC(=O)N4CCCCCC)cc3nc2c1`, with 50.1%; and `COc1ccc(NC(=O)C(=O)c2c[nH]c3ccc(F)cc23)cc1`, with 79%.
For the compound `CC(=O)OCC(=O)[C@@]1(O)CC[C@H]2[C@@H]3CCC4=CC(=O)CC[C@]4(C)[C@@]3(F)[C@@H](O)C[C@@]21C`, the growth was 98.2%.
Take `CCc1c(CC(=O)O)c2cc(C)ccc2n1Cc1ccc(Cl)cc1`: the growth is 89.3% and 161%.
On to `O=C(O)CCCCc1ccc([N+](=O)[O-])cc1`, for which the growth was 74.8% and 93.9%.
`CN(C)Cc1ccccn1`: the growth was 108%.
On to `C=C1C(=O)O[C@H]2[C@H]1CC/C(COC(=O)NCCc1ccc(OC)c(OC)c1)=C\CC[C@@]1(C)O[C@@H]21`, for which the growth is 30.7%.
Turning to `Clc1ccc(/C=N\N2CCCCCC2)cc1`, the growth was 99.3% and 77.3%.
Then `Cc1sc2nc3[nH]/c(=C\c4ccc(Cl)cc4)c(=O)n3c(=O)c2c1C`, with 92.8%.
Then `O=C(Nc1ccc(-n2cc(-c3ccncc3)c(-c3ccc(O)c(Cl)c3)n2)cc1)Nc1ccc(Cl)c(C(F)(F)F)c1`, with -4.77% (active); and `O=C(NCCO)c1cccnc1`, with 97.1%.
With `O=c1c2sc3ccccc3c2nnn1-c1ccc(F)c(Cl)c1`, the growth was 73.7%.
`COc1ccccc1/C=C1\Oc2cc(OCCCN3CCCC3)ccc2C1=O`: the growth was 78.7%.
As for `Nc1c(C(=O)Nc2ccccc2)sc2nc3c(cc12)C(O)CCC3` (stereo not given), the growth was -8.34% (active).
In the case of `O=C(Nc1nc2ccccc2[nH]1)C(=O)Nc1nc2ccccc2[nH]1`, the growth was 99.7%.
For `CN(C)CCCOc1cccc(NC2=C(Cl)C(=O)C(Nc3cccc(OCCCN(C)C)c3)=C(Cl)C2=O)c1`, the growth was -53.2% (active).
The value for `c1ccc2c(N3CCCCC3)ncnc2c1` was 51.5%; that for `Cc1ccc2oc(=O)cc(-c3nc4ccc([N+](=O)[O-])cc4[nH]3)c2c1` was 53.1%.
On to `CCOC(=O)C(C)(CSSCC(C)(NC(=O)c1ccc2ccccc2c1)C(=O)OCC)NC(=O)c1ccc2ccccc2c1` (stereo not given), for which the growth was 98.8%.
Regarding `O=c1c2c(c3ccccc3n1-c1ccccc1)NC(=S)NC2c1ccccc1` (stereo not given), the growth is 44.3%.
`CCOC(=O)c1nnn(C(Cc2ccccc2Cl)C(=O)OCC)c1C` (stereo not given): the growth is 96.5%.
`CCN(CC)c1ccc(NC(C(=O)c2ccccc2)c2ccccc2)cc1` (stereo not given): the growth is 65.5%.
Consider `NC(=O)c1cc(Cl)ccc1NC(=O)c1ccccc1-c1ccccc1`, for which the growth was 1.29% (active).
As to `CCN1CCN(c2cc(C)nc(N(CCCNc3ccnc4cc(Cl)ccc34)Cc3cccs3)n2)CC1`, the growth was -50.3% (active).
In the case of `COc1c(NC=O)c2c(c([N+](=O)[O-])c1OC)C(=O)OC2`, the growth was 98% and 90.7%.
For the compound `O=C1C(Cl)=C(Oc2ccccc2)C(=O)c2ccccc21`, the growth is 76%.
As for `CCCCCCCC(=O)SCC/C=C/[C@@H]1CC(=O)NCc2cccc(n2)C2=N[C@@](C)(CS2)C(=O)N[C@@H](C(C)C)C(=O)O1`, the growth was 19.9%.
As to `C[C@H](C(=O)N[C@@H](Cc1ccc(-c2ccccc2)cc1)C(=O)NC1CC(C)(C)N(C)C(C)(C)C1)c1ccc(-c2ccccc2)c(F)c1`, the growth is -61.2% (active).
As to `O=C(C[C@]1(O)C(=O)Nc2ccccc21)c1cccc(C(F)(F)F)c1`, the growth is 102%.
On to `CC1(C)CC(=O)c2cc3c(N)c(C(=O)Nc4ccc(Cl)cc4)sc3nc2C1`, for which the growth is 107%.
In the case of `Cc1[nH]c(C(=O)Nc2ccccc2OCc2cccc(C(=O)NCCN)c2)c(Cl)c1Cl`, the growth is 45%.
With `COc1cc(-c2cc(-c3cc4c([nH]c5ccccc54)c(-c4cc(OC)c(OC)c(OC)c4)n3)cc(-c3ccccc3)n2)cc(OC)c1OC`, the growth is 30.9%.
For the compound `O=C1Nc2ccc(Cl)cc2C12Nc1cc(Cl)ccc1S2` (stereo not given), the growth was 42.6%.
For the compound `COc1ccc(/C=C2/C(=O)NC(SCC(=O)N3CCN(c4cc5c(cc4F)c(=O)c(C(=O)O)cn5C4CC4)CC3)=NC2N)cc1OC` (stereo not given), the growth is 104%.
For the compound `Nc1ccc2c(c1)Cc1cc(N)c(Br)cc1-2`, the growth was 86.4%.
As for `COC(=O)C1=COC(C)C2C[n+]3ccc4c([nH]c5ccccc54)c3CC12` (stereo not given), the growth is 106% and 103%.
On to `OCCN1CCN(CCO)CC1`, for which the growth is 108% and 102% and 96.2%.
On to `CCCCCCCCCCCCCCCCCCOc1ccccc1CC(=O)NCC[N+]1(C)CCCC1`, for which the growth was 39.7%.

The values are drawn from PubChem BioAssay (NCI).
